Reference: PubChem BioAssay AID463173 (ICCB-Longwood Screening Facility, Harvard Medical School, 2010)
About 4,300 (8.3%) of roughly 52,000 compounds were called active. This excerpt belongs to a sample that is enriched for actives. Unmarked numbers belong to inactive results. Rule as the data show it: active = survival mostly below about 52% (no sharp cut-off); inactive = mostly above about 56%.

These molecules were tested on DeltatarO mutant (assay: growth inhibition of S. aureus wild type versus tarO mutant, primary screen, teichoic acid synthesis inhibitors, RN4220, OD600 (AID 463173)). Details: OD600, 18 h, hits give low values, screened at 18.75 µg/mL (by protocol).
Work on CCOc1ccc(CCNC(=O)Cn2ccc3cc(S(=O)(=O)N4CCCCC4)ccc32)cc1 yielded a survival of 102%.
In the case of Cc1ccccc1Cc1c(C)nc2c(-c3ccccc3)c(C)[nH]n2c1=O, the survival is reported as -3% (active).
With Cc1cc(C)cc(C(=O)N(Cc2nc(-c3ccc(Cl)cc3)no2)C(C)C)c1 the survival was 14% (active).
COc1ccc(-c2cc(=O)oc3c4c(ccc23)OCN(Cc2ccccc2)C4)cc1 gave a survival of 82%.
Cc1ccc(CNC(=O)C(=O)NCC(c2cccs2)S(=O)(=O)c2ccc(C)cc2)cc1 (stereo unspecified) was tested, and the survival was 98%.
Cc1ccc(OCC(=O)NCC(=O)OCc2cc(=O)n3nc(C(C)C)sc3n2)cc1 showed a survival of 97%.
In the case of CCOc1ccc(Nc2c(S(=O)(=O)c3ccccc3)cnc3ccccc23)cc1, the survival is reported as 38% (active).
Cc1ccc(C)c(-c2nn(CC(=O)Nc3cc(F)ccc3F)c(=O)c3c2CCCC3)c1 was tested, and the survival was 41% (active).
Work on Cc1ccccc1Cn1c2ccccc2c2cnn(CC(=O)NC3CCCCCC3)c(=O)c21 yielded a survival of 87%.
Work on COc1cc(OC)c(OC)cc1CN1CCc2nc(N3CCN(c4ccccc4F)CC3)ncc2C1 yielded a survival of 72%.
For COc1cccc(NS(=O)(=O)c2ccc3[nH]cc(C(=O)NCCc4ccccc4)c(=O)c3c2)c1, the survival was 83%.
CCOc1ccc(NC(=O)c2ccc(F)c(S(=O)(=O)N(CC)Cc3ccccc3)c2)cc1 was tested, and the survival was 78%.
CC(C)c1ccc2occ(CC(=O)N(Cc3ccc(F)cc3)C3CCS(=O)(=O)C3)c2c1 (stereo unspecified) was tested, and the survival was 61%.
For CCc1c(C)c(C#N)c2nc3ccccc3n2c1Nc1cccc(C(F)(F)F)c1, the survival was 39% (active).
Molecule O=C(Nc1cccc(C(F)(F)F)c1)c1ccc2snnc2c1 has a survival of 111%.
For CCOc1ccc(-c2cc(C(=O)OC)on2)cc1, the survival was 55%.
Cc1ccccc1-c1noc(CSc2nc3ccccc3[nH]2)n1 gave a survival of 57%.
COc1ccc(C)cc1NC(=O)C(NS(=O)(=O)c1cccs1)c1ccccc1 (stereo unspecified) was tested, and the survival was 11% (active).
CCOC(=O)c1c(CC(C)C)csc1NC(C)=O gave a survival of 71%.
Work on COCCn1ccc2c(OCC(=O)NCc3ccc(F)cc3)cccc2c1=O yielded a survival of 92%.
CCC(C)NC(=O)c1cc2cc(S(=O)(=O)N3CCCCC3)ccc2n1C (stereo unspecified) showed a survival of 55%.
For CCc1ccc(NC(=O)N(Cc2cn(CC)c3ccccc23)C2CCCCC2)cc1, the survival was -13% (active).
In the case of CCOC(=O)C1CCC(CN(Cc2ccc(OC)cc2)S(=O)(=O)c2ccc(F)c(C(=O)Nc3c(C)cccc3C)c2)CC1 (stereo unspecified), the survival is reported as 83%.
Cc1cc(C)c(C(=O)Nc2ccccc2)c(SCC(=O)Nc2ccc(Br)cc2C)n1 was tested, and the survival was 38% (active).
Work on COc1ccc(CCNC(=O)c2cc(-c3ccccc3)nc3ccccc23)cc1OC yielded a survival of 58%.
Work on COc1ccc(C(=O)Oc2ccc(C(c3c(C)[nH][nH]c3=O)c3c(C)[nH][nH]c3=O)cc2)cc1 yielded a survival of 80%.
Cc1ccc(C)c(NC(=O)c2cnn(-c3cccc(F)c3)c2C2CCN(C(=O)OC(C)(C)C)CC2)c1 gave a survival of 122%.
COc1cccc(-c2ccnc3c(-c4ccc(F)cc4)c(C)nn23)c1 showed a survival of 93%.
With CCOC(=O)c1c(NC(=O)/C=C/c2ccc(OC)cc2)sc2c1CCC(C)C2 (stereo unspecified) the survival was 23% (active).
For Cc1ccc(CN2CCSc3ccc(C(=O)Nc4ccc(C)cc4)cc32)cc1, the survival was 105%.
COc1cc(-c2nc3sccn3c2Nc2cccc(C)c2)ccc1O was tested, and the survival was 54%.
Work on Cc1cccc(NC(=O)c2cnc3sc(N4CCCC4)nn3c2=O)c1C yielded a survival of 73%.
O=C(CSc1cn(CC(=O)N2CCCCC2)c2ccccc12)NCc1ccccc1Cl gave a survival of 74%.
CCc1ccc(-c2nc(CN3CCC(C(=O)NCCc4ccc(Cl)cc4)CC3)c(C)o2)cc1 was tested, and the survival was 77%.
COc1ccc(C(=O)COC(=O)c2cc(-c3cccs3)nc3ccccc23)cc1 was tested, and the survival was 58%.
With Cc1ccc(CNC(=O)c2c(-c3ccc(F)cc3F)noc2C)o1 the survival was 77%.
For COc1cccc(C2=CC(c3ccccc3F)n3ncc(C(=O)Nc4ccc(F)cc4)c3N2)c1 (stereo unspecified), the survival was 72%.
Cc1ccc(OCc2ccc(-c3nc(C#N)c(NCc4ccccc4Cl)o3)o2)cc1 was tested, and the survival was 100%.
Molecule CN(Cc1ccccc1)c1nc(-c2ccc(F)cc2)cc(C(F)(F)F)n1 has a survival of 72%.
With Cc1ccc(CNC(=O)C2CCCN(S(=O)(=O)c3cn(C)cn3)C2)cc1 (stereo unspecified) the survival was 94%.
In the case of CCN1c2ccccc2-c2nc(SCC(=O)Nc3cc(OC)cc(OC)c3)ncc2S1(=O)=O, the survival is reported as 37% (active).
CCCCOc1cccc(C(=O)N(Cc2sccc2C)C2CCS(=O)(=O)C2)c1 (stereo unspecified) was tested, and the survival was 73%.
Cc1cc(Br)cc(C)c1OCC(=O)Nc1ccc(S(=O)(=O)Nc2ncccn2)cc1 gave a survival of 56%.
With CC(C)c1nc2ccccc2c(=O)[nH]1 the survival was 91%.
With CCOC(=O)c1c(NC(=O)C(C)Sc2cn(CCNC(=O)c3ccc(OCC)cc3)c3ccccc23)sc2c1CCC2 (stereo unspecified) the survival was 92%.
In the case of O=C(NCc1ccc2c(c1)OCO2)c1ccc2c(c1)N(Cc1c(F)cccc1Cl)C(=O)c1ccccc1S2, the survival is reported as 86%.
In the case of CC(C)(C)c1ccc(OCc2nc3ccccc3n2CCOc2ccccc2)cc1, the survival is reported as 10% (active).
With CC1(C)CC(=O)C2=C(C1)NC1=C(C(=O)CC(C)(C)C1)C2c1ccc2c(c1)OCO2 the survival was 96%.
For Cc1ccc2oc(-c3cccc(NC(=O)c4cccc5c(Cl)cccc45)c3)nc2c1, the survival was 51% (active).
CCOc1ccc(/C=C(\C#N)c2nc(-c3cc4ccccc4oc3=O)cs2)c(OCC)c1 showed a survival of 81%.
In the case of Cn1c(-c2ccccc2)cnc1NCc1ccccc1O, the survival is reported as 46% (active).
